For 1 sequence, binding signal results are on record in publication PMC7862700, “An all-to-all approach to the identification of sequence-specific readers for epigenetic DNA modifications on cytosine”.

What all share (assay): DAPPL (digital affinity profiling via proximity ligation, sequencing); 10 mM Tris-HCl pH 7.5, 50 mM NaCl, 1 mM DTT, 4% glycerol, room temperature, 30 min; GST-TFs on glutathione beads, 16-mer random dsDNA library, 0.1% formaldehyde crosslink after washing; high values mean tight binding
In one assay the target is T1, FLI1 (Homo sapiens, UniProt Q01543 1-452).
T1 sequence: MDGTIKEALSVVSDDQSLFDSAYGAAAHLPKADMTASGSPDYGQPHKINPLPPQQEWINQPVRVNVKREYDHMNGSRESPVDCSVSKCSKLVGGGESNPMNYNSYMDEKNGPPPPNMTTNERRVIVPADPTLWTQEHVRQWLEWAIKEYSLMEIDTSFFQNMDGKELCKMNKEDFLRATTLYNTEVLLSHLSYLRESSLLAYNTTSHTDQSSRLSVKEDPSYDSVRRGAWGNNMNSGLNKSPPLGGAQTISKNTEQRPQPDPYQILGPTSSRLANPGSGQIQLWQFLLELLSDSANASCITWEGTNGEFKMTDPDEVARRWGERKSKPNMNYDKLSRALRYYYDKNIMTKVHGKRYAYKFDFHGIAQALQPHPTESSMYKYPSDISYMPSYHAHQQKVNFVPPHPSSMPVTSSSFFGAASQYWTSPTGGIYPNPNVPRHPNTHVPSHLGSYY
To be noted: protein: recombinant; tags: N-terminal GST; dsDNA, one strand shown. Put shortly:
(§1)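 Binding signal is each hexamer's read frequency for a factor divided by its frequency in the tag-only sample. The factors were GST-fused human transcription factors from yeast, captured on glutathione beads, DNA-barcoded and pooled with that sample. Pools were incubated with 200 nmole of a random double-stranded 16-mer DNA library in Tris/NaCl/DTT/glycerol buffer at room temperature for 30 min, then washed, crosslinked with 0.1% formaldehyde, proximity-ligated with BsaI/T4 ligase (1 h, 37 °C), PCR-amplified and sequenced on an Illumina NextSeq500.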

The target of the next assay is T2, ELK1 (Homo sapiens, UniProt P19419 1-428).
T2 sequence: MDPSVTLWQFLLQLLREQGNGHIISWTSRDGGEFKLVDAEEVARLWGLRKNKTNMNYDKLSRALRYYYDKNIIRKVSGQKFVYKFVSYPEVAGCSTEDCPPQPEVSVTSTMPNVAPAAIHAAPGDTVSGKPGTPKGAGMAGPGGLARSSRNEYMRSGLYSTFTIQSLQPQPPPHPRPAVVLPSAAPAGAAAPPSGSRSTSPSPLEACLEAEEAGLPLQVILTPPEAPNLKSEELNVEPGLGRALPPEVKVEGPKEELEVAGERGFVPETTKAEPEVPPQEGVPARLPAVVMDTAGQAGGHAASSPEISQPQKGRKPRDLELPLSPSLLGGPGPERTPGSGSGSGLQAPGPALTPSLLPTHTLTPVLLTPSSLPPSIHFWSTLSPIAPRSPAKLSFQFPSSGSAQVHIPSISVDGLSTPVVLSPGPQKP
The conditions noted are these: protein: recombinant; tags: N-terminal GST; dsDNA, one strand shown. Put shortly: as §1

The target in the next assay is T3, GABPA (Homo sapiens, UniProt Q06546 1-454).
T3 sequence: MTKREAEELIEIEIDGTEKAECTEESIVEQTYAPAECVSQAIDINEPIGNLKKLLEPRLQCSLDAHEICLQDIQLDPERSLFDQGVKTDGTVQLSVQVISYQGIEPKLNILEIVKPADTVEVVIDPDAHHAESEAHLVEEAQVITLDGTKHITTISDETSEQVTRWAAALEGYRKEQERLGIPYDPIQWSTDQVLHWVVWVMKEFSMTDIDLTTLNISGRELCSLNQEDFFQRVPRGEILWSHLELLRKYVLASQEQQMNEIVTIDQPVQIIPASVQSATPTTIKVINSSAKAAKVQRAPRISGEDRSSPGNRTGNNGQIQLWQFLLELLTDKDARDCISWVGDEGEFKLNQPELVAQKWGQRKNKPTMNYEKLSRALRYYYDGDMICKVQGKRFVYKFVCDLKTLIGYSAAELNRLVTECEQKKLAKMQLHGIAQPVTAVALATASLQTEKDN
The conditions noted are these: protein: recombinant; tags: N-terminal GST; dsDNA, one strand shown. Put shortly:
as §1

For the next assay, the target named is T4, ERG (Homo sapiens, UniProt P11308 1-479).
T4 sequence: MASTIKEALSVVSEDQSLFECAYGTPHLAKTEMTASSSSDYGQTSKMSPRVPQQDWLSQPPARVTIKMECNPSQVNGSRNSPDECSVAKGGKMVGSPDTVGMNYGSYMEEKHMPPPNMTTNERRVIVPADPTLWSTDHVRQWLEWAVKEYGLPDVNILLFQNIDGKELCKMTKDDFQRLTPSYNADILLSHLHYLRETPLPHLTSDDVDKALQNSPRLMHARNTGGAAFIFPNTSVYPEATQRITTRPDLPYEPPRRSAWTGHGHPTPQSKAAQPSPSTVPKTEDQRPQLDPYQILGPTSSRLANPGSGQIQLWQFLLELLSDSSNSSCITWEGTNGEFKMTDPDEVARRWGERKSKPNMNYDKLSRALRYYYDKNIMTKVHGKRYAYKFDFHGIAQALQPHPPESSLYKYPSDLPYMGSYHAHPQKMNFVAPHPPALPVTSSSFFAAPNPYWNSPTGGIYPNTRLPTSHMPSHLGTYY
The conditions noted are these: protein: recombinant; tags: N-terminal GST; dsDNA, one strand shown. Put shortly: as §1

The target in a further assay is ELF1 (Homo sapiens, UniProt P32519 1-619). To be noted: protein: recombinant; tags: N-terminal GST; dsDNA, one strand shown. The method in brief: as §1
Sequence of ELF1 (P32519 whole entry): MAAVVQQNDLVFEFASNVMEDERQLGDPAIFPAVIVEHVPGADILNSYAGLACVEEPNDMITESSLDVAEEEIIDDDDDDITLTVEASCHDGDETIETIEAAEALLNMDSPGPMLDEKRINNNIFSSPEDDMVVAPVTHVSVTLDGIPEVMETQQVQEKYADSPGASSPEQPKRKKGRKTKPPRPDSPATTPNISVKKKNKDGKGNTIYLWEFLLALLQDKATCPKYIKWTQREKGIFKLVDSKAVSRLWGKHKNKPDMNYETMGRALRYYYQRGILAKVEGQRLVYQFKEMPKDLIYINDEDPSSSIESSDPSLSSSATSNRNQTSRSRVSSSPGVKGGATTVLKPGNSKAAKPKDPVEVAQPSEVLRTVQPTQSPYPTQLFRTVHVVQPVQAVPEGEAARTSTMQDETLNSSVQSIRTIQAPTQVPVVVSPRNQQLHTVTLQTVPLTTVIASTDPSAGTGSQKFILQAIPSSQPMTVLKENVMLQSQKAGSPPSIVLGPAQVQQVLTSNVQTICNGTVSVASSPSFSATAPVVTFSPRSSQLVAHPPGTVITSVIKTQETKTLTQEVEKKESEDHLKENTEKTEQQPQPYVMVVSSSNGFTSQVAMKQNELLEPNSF
The target of a further assay is T5, EHF (Homo sapiens, UniProt Q9NZC4 1-300).
T5 sequence: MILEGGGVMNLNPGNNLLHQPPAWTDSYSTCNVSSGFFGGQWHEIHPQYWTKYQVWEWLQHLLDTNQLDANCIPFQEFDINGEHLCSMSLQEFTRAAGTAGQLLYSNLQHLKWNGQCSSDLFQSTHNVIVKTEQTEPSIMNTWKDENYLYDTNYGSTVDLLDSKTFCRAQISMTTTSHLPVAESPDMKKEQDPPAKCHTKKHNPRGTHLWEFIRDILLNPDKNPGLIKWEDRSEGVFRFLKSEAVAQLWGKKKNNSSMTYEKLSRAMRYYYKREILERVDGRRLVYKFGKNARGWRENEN
To be noted: protein: recombinant; tags: N-terminal GST; dsDNA, one strand shown. Put shortly:
as §1

In a further assay the target is SPI1 (Homo sapiens, UniProt P17947 1-270). To be noted: protein: recombinant; tags: N-terminal GST; dsDNA, one strand shown. The method in brief:
as §1

The target in a further assay is SPIB (Homo sapiens, UniProt Q01892 1-262). The conditions noted are these: protein: recombinant; tags: N-terminal GST; dsDNA, one strand shown. Put shortly: as §1
Sequence of SPIB (Q01892 whole entry): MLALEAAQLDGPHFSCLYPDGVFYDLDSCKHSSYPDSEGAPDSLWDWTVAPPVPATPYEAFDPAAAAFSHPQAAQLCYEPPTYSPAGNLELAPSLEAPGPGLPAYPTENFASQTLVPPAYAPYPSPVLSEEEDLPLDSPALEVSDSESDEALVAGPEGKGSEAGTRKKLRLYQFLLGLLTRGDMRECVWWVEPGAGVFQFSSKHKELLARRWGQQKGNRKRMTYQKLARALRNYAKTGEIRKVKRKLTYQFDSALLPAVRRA
For the next assay, the target named is T6, ELK3 (Homo sapiens, UniProt P41970 1-407).
T6 sequence: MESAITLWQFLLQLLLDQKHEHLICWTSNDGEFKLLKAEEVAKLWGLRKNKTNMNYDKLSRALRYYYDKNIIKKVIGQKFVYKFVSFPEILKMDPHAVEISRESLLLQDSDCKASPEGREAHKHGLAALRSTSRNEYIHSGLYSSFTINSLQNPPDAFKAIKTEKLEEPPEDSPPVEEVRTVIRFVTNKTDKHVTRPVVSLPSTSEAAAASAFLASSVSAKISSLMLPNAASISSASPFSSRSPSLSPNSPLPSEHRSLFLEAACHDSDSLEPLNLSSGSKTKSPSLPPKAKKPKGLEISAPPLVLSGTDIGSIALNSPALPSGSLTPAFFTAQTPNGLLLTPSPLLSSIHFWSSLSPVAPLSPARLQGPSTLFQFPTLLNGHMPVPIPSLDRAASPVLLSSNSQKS
The conditions noted are these: protein: recombinant; tags: N-terminal GST; dsDNA, one strand shown. Put shortly: as §1

Another assay addresses T7, FEV (Homo sapiens, UniProt Q99581 1-238).
T7 sequence: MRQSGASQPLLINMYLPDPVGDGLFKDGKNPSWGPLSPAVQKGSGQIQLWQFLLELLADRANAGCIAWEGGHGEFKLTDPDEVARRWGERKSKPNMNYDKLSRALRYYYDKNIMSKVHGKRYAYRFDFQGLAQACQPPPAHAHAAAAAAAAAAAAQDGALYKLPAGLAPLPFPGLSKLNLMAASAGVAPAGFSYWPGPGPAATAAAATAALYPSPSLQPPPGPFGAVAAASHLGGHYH
To be noted: protein: recombinant; tags: N-terminal GST; dsDNA, one strand shown. Put shortly: as §1

The target in another assay is ETV5 (Homo sapiens, UniProt P41161 1-510). To be noted: protein: recombinant; tags: N-terminal GST; dsDNA, one strand shown. Put shortly: as §1
Sequence of ETV5 (P41161 whole entry): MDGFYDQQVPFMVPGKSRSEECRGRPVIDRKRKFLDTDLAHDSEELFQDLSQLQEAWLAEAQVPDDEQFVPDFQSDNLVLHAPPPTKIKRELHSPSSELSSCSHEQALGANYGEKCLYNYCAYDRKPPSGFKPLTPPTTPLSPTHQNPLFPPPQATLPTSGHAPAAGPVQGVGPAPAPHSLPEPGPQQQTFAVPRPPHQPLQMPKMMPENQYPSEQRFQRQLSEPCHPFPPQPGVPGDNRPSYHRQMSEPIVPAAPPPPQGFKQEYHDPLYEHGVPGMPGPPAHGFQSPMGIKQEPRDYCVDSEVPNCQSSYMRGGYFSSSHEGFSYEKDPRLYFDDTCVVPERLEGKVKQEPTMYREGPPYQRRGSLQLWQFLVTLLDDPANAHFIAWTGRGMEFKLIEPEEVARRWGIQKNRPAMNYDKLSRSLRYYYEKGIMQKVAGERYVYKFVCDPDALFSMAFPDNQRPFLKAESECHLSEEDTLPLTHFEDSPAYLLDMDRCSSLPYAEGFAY
The target in a further assay is HSF1 (Homo sapiens, UniProt Q00613 1-529). The conditions noted are these: protein: recombinant; tags: N-terminal GST; chain copies: 3; dsDNA, one strand shown. The method in brief:
as §1

A further assay deals with T8, SPIC (Homo sapiens, UniProt Q8N5J4 1-248).
T8 sequence: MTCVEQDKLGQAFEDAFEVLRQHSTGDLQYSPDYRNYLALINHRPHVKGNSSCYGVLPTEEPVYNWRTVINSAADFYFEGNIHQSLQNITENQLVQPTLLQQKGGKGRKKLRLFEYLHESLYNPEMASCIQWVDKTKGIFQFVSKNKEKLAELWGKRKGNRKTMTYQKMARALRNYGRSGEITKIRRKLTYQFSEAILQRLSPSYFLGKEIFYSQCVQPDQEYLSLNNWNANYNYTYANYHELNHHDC
The conditions noted are these: protein: recombinant; tags: N-terminal GST; dsDNA, one strand shown. Put shortly:
as §1

A further assay has as its target ELF4 (Homo sapiens, UniProt Q99607 1-663). To be noted: protein: recombinant; tags: N-terminal GST; dsDNA, one strand shown. Put shortly: as §1
The target of another assay is T9, ELK4 (Homo sapiens, UniProt P28324-2 1-405).
T9 sequence: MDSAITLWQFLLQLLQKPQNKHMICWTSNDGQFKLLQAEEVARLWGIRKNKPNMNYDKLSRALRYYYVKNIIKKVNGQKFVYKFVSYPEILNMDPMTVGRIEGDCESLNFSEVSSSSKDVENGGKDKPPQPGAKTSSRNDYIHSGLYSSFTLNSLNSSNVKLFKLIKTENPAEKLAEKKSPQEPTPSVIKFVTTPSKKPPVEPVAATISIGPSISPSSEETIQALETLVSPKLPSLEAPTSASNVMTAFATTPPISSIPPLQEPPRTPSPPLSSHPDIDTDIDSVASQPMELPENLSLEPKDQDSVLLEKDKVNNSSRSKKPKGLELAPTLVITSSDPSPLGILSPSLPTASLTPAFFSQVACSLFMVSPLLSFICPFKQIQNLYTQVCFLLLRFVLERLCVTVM
To be noted: protein: recombinant; tags: N-terminal GST; dsDNA, one strand shown. The method in brief: as §1

Another assay has as its target T10, ETV2 (Homo sapiens, UniProt O00321 1-342).
T10 sequence: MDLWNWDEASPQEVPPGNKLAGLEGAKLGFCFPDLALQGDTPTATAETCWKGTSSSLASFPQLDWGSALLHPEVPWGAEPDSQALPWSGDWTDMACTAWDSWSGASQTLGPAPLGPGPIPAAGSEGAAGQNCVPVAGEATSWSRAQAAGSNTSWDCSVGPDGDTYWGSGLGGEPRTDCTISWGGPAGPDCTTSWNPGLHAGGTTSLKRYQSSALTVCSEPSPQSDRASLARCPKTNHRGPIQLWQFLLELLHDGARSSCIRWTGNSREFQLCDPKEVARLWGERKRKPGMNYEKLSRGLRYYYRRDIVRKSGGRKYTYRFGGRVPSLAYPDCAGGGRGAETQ
To be noted: protein: recombinant; tags: N-terminal GST; dsDNA, one strand shown. The method in brief: as §1

The target in the next assay is T11, ELF3 (Homo sapiens, UniProt P78545 1-371).
T11 sequence: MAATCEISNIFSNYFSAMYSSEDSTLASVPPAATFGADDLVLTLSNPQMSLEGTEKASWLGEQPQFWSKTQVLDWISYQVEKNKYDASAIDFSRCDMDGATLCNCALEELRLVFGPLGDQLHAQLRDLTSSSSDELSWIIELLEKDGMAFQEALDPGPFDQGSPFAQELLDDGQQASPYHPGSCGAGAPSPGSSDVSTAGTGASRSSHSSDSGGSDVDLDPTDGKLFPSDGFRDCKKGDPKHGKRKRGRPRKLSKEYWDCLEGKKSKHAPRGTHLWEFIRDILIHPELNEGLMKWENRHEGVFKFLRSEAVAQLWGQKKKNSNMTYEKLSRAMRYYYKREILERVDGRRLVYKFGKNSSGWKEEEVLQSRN
The conditions noted are these: protein: recombinant; tags: N-terminal GST; dsDNA, one strand shown. Put shortly:
as §1

The target in a further assay is CRX (Homo sapiens, UniProt O43186 1-299). The conditions noted are these: protein: recombinant; tags: N-terminal GST; dsDNA, one strand shown. The method in brief: as §1
Sequence of CRX (O43186 whole entry): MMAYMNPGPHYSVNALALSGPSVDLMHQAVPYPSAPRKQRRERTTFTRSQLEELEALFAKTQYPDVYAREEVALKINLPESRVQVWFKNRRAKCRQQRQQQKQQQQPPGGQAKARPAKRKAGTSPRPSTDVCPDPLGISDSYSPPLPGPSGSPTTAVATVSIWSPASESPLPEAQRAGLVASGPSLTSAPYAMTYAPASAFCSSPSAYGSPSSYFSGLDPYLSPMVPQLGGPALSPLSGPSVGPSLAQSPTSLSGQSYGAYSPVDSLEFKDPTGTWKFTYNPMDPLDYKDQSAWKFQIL
Another assay deals with ETV1 (Homo sapiens, UniProt P50549 1-477). To be noted: protein: recombinant; tags: N-terminal GST; dsDNA, one strand shown. The method in brief:
as §1

Sequence of ELF4 (Q99607 whole entry): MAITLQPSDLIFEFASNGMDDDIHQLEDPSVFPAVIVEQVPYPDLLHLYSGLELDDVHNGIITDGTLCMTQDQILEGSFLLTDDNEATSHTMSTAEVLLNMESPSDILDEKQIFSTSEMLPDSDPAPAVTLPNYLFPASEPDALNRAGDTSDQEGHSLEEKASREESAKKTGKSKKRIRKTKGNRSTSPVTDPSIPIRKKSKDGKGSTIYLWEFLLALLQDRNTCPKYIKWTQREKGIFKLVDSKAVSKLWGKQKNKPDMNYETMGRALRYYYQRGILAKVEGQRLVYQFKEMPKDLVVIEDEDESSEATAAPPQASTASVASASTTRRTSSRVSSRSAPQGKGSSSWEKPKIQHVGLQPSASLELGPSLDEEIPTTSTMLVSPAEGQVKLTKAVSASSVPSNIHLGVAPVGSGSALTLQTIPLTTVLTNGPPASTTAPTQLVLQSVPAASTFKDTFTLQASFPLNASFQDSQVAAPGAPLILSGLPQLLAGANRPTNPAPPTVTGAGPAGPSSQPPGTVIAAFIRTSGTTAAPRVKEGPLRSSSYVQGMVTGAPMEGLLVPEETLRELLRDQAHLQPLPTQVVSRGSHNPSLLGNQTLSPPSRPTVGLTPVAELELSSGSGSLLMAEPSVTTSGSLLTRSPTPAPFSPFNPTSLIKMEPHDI
Sequence of HSF1 (Q00613 whole entry): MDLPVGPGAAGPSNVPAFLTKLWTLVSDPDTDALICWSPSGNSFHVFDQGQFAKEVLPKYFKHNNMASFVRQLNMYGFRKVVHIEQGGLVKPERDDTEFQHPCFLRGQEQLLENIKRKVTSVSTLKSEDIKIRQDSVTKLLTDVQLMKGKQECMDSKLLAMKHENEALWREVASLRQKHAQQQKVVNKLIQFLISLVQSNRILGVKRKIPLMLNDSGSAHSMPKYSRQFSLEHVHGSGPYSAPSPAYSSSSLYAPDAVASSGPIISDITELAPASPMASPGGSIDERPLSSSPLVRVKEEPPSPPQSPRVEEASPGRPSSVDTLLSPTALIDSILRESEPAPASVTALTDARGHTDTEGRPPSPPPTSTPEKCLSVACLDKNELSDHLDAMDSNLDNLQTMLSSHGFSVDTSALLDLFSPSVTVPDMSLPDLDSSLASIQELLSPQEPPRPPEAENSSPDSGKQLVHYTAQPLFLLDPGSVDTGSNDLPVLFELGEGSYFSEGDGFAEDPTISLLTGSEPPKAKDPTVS
Sequence of ETV1 (P50549 whole entry): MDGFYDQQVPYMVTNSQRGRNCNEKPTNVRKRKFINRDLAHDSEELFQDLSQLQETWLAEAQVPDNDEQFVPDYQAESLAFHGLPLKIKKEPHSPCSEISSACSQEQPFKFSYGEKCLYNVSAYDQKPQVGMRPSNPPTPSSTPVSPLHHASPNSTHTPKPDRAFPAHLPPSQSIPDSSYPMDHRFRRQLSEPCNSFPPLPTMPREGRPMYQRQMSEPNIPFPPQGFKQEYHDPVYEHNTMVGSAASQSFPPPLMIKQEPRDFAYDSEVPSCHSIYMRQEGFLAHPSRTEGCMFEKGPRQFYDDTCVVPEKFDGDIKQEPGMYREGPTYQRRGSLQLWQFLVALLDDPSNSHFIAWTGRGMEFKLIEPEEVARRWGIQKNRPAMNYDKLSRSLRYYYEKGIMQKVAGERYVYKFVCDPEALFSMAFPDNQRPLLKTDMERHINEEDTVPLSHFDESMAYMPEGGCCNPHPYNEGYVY

With CCATCT, the binding signal was 1.3 fold enrichment (6-mer frequency, TF over GST control) in the assay with FLI1; 1.44 fold enrichment (6-mer frequency, TF over GST control) with ELK1; 1.32 fold enrichment (6-mer frequency, TF over GST control) with GABPA; 1.26 fold enrichment (6-mer frequency, TF over GST control) in the assay with ERG; 1.38 fold enrichment (6-mer frequency, TF over GST control) in the assay with ELF1; 1.33 fold enrichment (6-mer frequency, TF over GST control) in the assay with EHF. Moreover, the binding signal is 1.21 fold enrichment (6-mer frequency, TF over GST control) in the assay with SPI1; 1.28 fold enrichment (6-mer frequency, TF over GST control) with SPIB; 1.28 fold enrichment (6-mer frequency, TF over GST control) in the assay with ELK3; 1.27 fold enrichment (6-mer frequency, TF over GST control) in the assay with FEV; 1.29 fold enrichment (6-mer frequency, TF over GST control) in the assay with ETV5; 1.31 fold enrichment (6-mer frequency, TF over GST control) in the assay with HSF1. Also, the binding signal is 1.35 fold enrichment (6-mer frequency, TF over GST control) with SPIC; 1.25 fold enrichment (6-mer frequency, TF over GST control) with ELF4; 1.4 fold enrichment (6-mer frequency, TF over GST control) in the assay with ELK4; 1.39 fold enrichment (6-mer frequency, TF over GST control) with ETV2; 1.34 fold enrichment (6-mer frequency, TF over GST control) in the assay with ELF3; 1.28 fold enrichment (6-mer frequency, TF over GST control) with CRX. Also, the binding signal with ETV1 is 1.34 fold enrichment (6-mer frequency, TF over GST control).
